# Test results published in ChEMBL document CHEMBL2218924, “A broad activity screen in support of a chemogenomic map for kinase signalling research and drug discovery” (Biochem J, 2013).
# What was measured:
# [1] = molecular target: Tyrosine-protein kinase SYK (Homo sapiens) (UniProt P43405); details: at 10 µM
# [2] = molecular target: T1, Serine/threonine-protein kinase TAO1 (Homo sapiens) (UniProt Q7L7X3); details: at 1 µM
# T1 sequence (whole entry): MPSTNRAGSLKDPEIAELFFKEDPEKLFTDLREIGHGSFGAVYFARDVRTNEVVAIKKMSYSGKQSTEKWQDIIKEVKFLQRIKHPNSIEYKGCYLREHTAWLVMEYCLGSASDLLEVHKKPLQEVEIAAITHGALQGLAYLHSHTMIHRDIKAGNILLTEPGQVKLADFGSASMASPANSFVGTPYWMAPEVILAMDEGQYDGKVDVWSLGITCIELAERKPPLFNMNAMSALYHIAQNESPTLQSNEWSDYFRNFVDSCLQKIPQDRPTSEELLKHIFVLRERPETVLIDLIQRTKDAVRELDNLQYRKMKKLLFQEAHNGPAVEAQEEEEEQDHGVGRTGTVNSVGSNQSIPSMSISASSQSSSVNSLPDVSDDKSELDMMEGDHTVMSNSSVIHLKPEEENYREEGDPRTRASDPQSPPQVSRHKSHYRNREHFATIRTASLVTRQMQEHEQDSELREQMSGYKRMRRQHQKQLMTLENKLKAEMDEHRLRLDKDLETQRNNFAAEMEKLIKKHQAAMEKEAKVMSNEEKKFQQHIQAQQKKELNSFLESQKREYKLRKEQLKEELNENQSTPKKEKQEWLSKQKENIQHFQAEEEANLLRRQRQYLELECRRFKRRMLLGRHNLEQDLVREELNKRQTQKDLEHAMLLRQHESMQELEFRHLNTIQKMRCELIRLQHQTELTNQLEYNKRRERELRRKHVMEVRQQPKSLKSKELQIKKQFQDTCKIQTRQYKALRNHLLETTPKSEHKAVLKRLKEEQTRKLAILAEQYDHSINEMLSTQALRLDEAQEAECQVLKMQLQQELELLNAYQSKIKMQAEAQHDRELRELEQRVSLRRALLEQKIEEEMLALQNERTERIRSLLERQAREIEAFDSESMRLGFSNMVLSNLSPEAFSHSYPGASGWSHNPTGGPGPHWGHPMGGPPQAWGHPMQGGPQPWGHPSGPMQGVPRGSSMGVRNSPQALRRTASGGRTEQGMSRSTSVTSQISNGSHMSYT
# [3] = molecular target: T1, Serine/threonine-protein kinase TAO1 (Homo sapiens); details: at 10 µM
# [4] = molecular target: T2, Serine/threonine-protein kinase TAO2 (Homo sapiens) (UniProt Q9UL54); details: at 1 µM
# T2 sequence (whole entry): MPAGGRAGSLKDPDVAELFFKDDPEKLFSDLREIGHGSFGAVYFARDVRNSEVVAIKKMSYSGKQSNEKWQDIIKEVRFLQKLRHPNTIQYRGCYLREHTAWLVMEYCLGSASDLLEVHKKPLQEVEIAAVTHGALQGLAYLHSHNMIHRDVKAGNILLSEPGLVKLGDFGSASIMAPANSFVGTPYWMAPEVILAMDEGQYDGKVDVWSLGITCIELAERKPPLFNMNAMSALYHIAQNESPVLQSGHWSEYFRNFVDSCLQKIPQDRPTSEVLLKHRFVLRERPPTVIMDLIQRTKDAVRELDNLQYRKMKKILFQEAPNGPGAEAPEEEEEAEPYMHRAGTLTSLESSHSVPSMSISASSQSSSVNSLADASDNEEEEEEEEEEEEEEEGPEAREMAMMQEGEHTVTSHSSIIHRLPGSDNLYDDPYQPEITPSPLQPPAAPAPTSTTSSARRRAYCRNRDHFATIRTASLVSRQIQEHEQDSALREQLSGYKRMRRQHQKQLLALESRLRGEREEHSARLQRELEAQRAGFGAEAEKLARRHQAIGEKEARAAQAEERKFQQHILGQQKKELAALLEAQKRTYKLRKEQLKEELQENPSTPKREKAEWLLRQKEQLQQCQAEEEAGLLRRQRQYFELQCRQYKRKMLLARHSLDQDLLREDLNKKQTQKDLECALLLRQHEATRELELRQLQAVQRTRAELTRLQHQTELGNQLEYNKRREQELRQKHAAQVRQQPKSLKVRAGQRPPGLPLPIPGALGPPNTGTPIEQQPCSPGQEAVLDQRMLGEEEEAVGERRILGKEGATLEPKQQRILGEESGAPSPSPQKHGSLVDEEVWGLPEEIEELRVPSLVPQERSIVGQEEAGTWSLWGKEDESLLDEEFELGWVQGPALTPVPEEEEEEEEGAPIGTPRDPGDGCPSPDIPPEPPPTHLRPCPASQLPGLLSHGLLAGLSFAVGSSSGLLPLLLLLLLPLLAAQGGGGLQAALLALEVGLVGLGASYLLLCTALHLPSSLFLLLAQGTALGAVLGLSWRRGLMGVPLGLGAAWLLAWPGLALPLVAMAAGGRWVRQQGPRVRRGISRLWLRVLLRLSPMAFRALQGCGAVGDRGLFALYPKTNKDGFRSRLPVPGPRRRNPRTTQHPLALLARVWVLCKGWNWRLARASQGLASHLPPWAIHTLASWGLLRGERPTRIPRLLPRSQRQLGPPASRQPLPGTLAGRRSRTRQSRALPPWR
# [5] = molecular target: T2, Serine/threonine-protein kinase TAO2 (Homo sapiens); details: at 10 µM
# [6] = molecular target: T3, Serine/threonine-protein kinase TAO3 (Homo sapiens) (UniProt Q9H2K8); details: at 1 µM
# T3 sequence (whole entry): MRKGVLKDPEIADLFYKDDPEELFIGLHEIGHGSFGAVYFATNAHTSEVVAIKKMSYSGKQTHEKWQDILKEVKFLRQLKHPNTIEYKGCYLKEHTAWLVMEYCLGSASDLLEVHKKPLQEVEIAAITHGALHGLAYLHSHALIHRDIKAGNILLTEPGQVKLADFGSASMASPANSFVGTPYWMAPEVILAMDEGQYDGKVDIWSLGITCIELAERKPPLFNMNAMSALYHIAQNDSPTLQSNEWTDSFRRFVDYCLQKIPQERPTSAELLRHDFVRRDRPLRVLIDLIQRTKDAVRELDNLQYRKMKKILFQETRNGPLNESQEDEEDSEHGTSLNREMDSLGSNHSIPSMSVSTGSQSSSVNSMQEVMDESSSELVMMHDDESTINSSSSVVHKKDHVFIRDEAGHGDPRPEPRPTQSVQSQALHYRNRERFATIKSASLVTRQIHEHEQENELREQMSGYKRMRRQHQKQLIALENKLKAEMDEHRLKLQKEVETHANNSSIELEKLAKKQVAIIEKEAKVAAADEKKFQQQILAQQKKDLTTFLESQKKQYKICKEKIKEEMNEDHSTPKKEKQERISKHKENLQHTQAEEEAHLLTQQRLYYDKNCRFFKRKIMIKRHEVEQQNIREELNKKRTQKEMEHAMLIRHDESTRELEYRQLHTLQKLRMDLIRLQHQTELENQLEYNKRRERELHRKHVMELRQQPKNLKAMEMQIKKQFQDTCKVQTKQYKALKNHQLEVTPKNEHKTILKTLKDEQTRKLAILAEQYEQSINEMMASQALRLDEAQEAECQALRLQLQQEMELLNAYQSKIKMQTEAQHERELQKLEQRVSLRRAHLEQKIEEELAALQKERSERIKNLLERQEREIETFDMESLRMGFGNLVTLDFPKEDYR
# [7] = molecular target: T3, Serine/threonine-protein kinase TAO3 (Homo sapiens); details: at 10 µM
# [8] = molecular target: T4, Serine/threonine-protein kinase TBK1 (Homo sapiens) (UniProt Q9UHD2); details: at 1 µM
# T4 sequence (whole entry): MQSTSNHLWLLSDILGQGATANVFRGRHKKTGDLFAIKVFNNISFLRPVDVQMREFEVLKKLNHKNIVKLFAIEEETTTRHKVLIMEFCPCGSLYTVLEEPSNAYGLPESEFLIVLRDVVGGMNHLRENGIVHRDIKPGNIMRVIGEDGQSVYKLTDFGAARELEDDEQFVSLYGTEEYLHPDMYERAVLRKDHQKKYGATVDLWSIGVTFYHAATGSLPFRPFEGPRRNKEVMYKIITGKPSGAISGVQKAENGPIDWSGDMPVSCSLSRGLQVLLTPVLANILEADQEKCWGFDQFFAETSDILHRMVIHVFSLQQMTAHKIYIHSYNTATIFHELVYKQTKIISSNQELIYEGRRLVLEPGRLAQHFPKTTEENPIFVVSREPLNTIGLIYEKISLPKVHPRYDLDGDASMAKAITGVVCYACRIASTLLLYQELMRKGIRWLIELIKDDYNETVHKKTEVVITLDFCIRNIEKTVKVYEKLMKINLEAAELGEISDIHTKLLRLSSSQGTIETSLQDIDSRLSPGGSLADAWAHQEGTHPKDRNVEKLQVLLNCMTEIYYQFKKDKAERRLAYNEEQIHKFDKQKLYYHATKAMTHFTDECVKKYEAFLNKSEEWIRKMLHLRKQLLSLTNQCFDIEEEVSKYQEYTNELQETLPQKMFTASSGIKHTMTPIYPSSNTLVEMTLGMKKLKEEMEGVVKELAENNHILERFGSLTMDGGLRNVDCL
# [9] = molecular target: T4, Serine/threonine-protein kinase TBK1 (Homo sapiens); details: at 10 µM
# [10] = molecular target: T5, TGF-beta receptor type-1 (Homo sapiens) (UniProt P36897); details: at 1 µM
# T5 sequence (whole entry): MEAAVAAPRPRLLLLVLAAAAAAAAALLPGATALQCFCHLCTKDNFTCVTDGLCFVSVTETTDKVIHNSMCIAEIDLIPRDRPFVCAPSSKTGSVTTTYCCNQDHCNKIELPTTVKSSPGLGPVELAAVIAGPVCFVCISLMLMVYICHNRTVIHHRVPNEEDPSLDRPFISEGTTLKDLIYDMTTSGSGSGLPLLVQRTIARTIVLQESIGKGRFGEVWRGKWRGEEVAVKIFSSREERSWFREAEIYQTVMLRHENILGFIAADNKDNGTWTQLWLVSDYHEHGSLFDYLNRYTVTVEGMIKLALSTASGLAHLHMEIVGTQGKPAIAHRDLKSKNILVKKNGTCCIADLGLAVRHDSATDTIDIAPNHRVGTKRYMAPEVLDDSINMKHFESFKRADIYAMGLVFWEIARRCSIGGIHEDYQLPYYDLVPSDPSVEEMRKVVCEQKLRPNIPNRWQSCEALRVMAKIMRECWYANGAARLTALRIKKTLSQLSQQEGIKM
# [11] = molecular target: Insulin-like growth factor 1 receptor (Homo sapiens) (UniProt P08069); details: at 1 µM
# Insulin-like growth factor 1 receptor (Homo sapiens), sequence (P08069 31-736 limits assumed): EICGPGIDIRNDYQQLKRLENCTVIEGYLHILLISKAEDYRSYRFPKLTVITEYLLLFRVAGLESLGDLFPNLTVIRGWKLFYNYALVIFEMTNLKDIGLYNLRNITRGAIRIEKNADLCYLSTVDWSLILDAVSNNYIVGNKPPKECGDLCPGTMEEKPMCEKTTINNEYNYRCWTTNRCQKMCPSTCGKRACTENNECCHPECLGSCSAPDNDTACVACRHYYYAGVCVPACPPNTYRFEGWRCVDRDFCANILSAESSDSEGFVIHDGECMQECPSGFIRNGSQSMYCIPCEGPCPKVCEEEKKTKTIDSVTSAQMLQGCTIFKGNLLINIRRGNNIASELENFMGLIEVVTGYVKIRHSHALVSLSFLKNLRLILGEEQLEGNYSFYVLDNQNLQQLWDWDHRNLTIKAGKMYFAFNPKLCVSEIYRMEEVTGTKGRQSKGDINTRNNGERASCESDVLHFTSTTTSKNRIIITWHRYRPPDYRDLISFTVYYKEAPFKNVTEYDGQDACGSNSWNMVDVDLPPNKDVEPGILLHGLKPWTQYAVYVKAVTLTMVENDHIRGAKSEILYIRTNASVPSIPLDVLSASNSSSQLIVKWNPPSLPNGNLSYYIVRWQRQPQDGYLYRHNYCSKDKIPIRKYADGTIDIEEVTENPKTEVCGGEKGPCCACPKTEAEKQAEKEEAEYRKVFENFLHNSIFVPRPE
# Insulin-like growth factor 1 receptor (Homo sapiens), sequence (P08069 741-1367 limits assumed): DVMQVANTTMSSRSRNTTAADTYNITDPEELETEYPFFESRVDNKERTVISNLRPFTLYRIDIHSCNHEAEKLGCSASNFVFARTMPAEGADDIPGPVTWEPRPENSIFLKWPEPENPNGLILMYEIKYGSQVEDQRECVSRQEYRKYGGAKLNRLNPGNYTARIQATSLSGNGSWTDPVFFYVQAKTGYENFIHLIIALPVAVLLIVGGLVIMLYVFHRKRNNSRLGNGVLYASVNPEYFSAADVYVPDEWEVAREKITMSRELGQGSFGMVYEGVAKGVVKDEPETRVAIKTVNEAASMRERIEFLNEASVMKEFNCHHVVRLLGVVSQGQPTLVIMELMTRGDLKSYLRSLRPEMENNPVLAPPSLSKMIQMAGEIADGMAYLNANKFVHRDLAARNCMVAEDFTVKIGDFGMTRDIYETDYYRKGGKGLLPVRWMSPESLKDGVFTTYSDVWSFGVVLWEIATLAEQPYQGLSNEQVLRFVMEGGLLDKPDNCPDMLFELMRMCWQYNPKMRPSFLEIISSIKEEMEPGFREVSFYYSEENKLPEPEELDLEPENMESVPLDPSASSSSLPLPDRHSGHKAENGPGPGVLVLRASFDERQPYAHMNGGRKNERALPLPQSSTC
# [12] = molecular target: Insulin-like growth factor 1 receptor (Homo sapiens) (UniProt P08069); details: at 10 µM
# [13] = molecular target: T6, Inhibitor of nuclear factor kappa-B kinase subunit alpha (Homo sapiens) (UniProt O15111); details: at 1 µM
# T6 sequence (whole entry): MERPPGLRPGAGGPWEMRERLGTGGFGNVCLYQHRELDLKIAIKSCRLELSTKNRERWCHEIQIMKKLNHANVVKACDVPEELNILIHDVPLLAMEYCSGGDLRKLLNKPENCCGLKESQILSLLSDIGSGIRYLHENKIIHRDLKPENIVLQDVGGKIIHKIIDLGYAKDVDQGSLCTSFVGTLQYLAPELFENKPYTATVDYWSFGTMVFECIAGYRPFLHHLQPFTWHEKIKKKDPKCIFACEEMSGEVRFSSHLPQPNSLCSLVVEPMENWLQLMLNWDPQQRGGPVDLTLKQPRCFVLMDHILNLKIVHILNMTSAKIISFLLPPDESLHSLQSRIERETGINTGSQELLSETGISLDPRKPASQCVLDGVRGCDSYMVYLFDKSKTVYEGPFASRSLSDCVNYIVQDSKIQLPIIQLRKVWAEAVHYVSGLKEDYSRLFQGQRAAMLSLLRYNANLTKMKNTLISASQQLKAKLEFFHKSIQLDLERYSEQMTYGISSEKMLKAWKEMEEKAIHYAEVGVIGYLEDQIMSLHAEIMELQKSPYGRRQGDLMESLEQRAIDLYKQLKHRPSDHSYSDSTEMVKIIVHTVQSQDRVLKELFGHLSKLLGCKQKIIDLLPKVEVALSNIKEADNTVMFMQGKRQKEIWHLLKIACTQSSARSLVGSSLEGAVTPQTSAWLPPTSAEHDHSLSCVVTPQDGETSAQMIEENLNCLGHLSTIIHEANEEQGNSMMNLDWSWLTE
# [14] = molecular target: T6, Inhibitor of nuclear factor kappa-B kinase subunit alpha (Homo sapiens); details: at 10 µM
# [15] = molecular target: T7, Inhibitor of nuclear factor kappa-B kinase subunit beta (Homo sapiens) (UniProt O14920); details: at 10 µM
# T7 sequence (whole entry): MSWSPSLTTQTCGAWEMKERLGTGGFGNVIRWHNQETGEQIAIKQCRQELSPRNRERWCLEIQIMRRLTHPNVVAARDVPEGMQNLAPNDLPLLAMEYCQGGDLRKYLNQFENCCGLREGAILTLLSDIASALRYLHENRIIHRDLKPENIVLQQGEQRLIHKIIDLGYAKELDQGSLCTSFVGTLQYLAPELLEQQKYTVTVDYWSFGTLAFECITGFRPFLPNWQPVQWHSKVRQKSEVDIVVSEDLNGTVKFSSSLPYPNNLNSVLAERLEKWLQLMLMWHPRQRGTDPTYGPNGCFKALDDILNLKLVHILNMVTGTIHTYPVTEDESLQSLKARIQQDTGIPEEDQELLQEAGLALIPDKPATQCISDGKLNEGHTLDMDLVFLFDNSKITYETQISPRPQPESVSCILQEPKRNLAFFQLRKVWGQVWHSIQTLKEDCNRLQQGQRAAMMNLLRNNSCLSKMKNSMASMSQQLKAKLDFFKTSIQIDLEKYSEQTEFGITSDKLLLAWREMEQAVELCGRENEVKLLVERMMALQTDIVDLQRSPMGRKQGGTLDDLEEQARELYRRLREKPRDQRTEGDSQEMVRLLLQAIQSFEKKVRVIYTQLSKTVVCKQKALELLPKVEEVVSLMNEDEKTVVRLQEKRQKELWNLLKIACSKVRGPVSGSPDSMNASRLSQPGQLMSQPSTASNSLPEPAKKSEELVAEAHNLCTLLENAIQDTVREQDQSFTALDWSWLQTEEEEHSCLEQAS
# [16] = molecular target: Insulin receptor (Homo sapiens) (UniProt P06213); details: at 1 µM
# Insulin receptor (Homo sapiens), sequence (P06213 28-758 limits assumed): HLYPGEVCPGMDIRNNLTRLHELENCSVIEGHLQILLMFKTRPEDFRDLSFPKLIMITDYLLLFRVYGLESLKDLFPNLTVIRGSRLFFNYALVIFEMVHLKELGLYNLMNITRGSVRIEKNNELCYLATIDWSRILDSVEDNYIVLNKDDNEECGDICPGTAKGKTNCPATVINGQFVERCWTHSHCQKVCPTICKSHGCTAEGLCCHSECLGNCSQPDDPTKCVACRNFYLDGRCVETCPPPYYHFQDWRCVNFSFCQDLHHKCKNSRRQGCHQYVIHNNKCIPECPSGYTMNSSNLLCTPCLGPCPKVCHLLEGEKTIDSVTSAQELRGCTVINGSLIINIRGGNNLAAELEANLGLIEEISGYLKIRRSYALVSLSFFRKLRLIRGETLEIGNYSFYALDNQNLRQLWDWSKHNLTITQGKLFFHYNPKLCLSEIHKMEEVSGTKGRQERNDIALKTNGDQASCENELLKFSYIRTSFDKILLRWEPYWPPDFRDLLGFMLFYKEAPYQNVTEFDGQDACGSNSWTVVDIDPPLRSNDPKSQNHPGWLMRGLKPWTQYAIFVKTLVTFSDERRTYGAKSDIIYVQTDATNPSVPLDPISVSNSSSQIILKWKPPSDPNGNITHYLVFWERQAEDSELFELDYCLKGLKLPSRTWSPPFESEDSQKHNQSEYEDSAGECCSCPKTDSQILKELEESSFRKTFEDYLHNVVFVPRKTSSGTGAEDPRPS
# Insulin receptor (Homo sapiens), sequence (P06213 763-1382 limits assumed): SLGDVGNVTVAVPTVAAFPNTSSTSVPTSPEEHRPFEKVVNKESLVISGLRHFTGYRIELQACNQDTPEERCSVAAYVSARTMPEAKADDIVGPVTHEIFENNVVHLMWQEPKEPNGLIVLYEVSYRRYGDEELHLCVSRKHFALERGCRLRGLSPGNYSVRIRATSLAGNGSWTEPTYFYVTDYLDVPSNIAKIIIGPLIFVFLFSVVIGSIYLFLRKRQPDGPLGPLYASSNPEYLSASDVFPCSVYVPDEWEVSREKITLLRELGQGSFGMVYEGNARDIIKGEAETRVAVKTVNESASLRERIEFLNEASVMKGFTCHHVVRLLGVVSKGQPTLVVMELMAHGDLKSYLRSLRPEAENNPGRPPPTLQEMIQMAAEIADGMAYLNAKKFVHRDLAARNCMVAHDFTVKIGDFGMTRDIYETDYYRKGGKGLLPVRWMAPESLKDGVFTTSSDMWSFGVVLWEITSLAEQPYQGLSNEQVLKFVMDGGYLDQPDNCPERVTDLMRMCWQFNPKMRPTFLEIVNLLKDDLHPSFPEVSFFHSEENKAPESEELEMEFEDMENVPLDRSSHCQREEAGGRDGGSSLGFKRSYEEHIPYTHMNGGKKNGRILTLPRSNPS
structure (smiles),measurement,setting,value
CO[C@@H]1[C@H](N(C)C(=O)c2ccccc2)C[C@H]2O[C@]1(C)n1c3ccccc3c3c4c(c5c6ccccc6n2c5c31)C(=O)NC4,residual activity,[1],3%
same,residual activity,[2],50%
same,residual activity,[3],17%
same,residual activity,[4],83%
same,residual activity,[5],47%
same,residual activity,[6],42%
same,residual activity,[7],29%
same,residual activity,[8],2%
same,residual activity,[9],1%
same,residual activity,[10],85%
same,residual activity,[11],92%
same,residual activity,[12],84%
same,residual activity,[13],101%
same,residual activity,[14],91%
same,residual activity,[15],84%
same,residual activity,[16],87%
